Compound activity from PubChem.
Only some compounds are listed: those with a hit (about 21% of all), similar ones and a draw of the others.
DT40 TDP1 CPT: DT40-hTDP1 cell growth loss with CPT | chicken DT40 Tdp1-/-;hTDP1 cells + 20 nM CPT, ATP luminescence, 48 h | Potency, µM (top dose mostly 46.2 µM), without a hit: at the highest dose activity change, negative = growth inhibition, most hits filed as inhibitors | 12% of 420,000 active; also: potency is read from the fitted curve at half-maximal effect; % is scaled to controls: 0 for no effect and ±100 for the full control effect; nearly all actives have a fitted effect of over 55% in size
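Chicken DT40 Tdp1-/- cells stably complemented with human TDP1 were seeded at 400 cells/well in medium containing 20 nM camptothecin, exposed to pin-transferred compounds, and grown at 37 °C for at least 48 hr. Viability was read as ATP luminescence.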
DRD3 antagonist: blocks the human D3 dopamine receptor; P35462; D3R cells, DiscoveRx beta-arrestin luminescence, antagonist mode; hits give low values; max response, negative = inhibition, %; 2.5% of 360,000 active; AID 652054; in the data active = max response below about -50%; inconclusive = no clear call, values can overlap the other calls; also: % is scaled to controls: 0 for no effect and ±100 for the full control effect
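Cells expressing the human receptor were seeded at 1500 cells/well, incubated overnight at 37 degrees C in 5% CO2, then exposed to library compounds with dopamine controls for 90 minutes at 37 degrees C before luminescent detection.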
ClpP mod: qHTS Assay for Activators of ClpP; ATP-dependent Clp protease proteolytic subunit (Bacillus subtilis (strain 168)), P80244; purified B. subtilis ClpP, FRET peptide cleavage, 20 min; Potency, µM (titrated, usually from 57.5 µM), for the others: at the top dose activity change, negative = active; 1.9% of 340,000 active; AID 651965, 2013; active = well fitted falling curve with a large enough effect; inconclusive = small, poorly fitted or top-dose-only effect; inactive = no such curve, though single readings can be large or run the other way; also: potency is read from the fitted curve at half-maximal effect; the source files actives as falling curves though it sought activators and does not explain the sign; nearly all actives have a fitted effect of over 65% in size
Target sequence (P80244 whole entry, looked up): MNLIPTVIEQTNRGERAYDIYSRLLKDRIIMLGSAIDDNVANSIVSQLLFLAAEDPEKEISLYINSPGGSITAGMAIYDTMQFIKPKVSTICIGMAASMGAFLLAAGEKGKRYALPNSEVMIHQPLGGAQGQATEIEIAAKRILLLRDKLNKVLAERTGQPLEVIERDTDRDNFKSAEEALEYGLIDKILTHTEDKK
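Buffer: 100 mM Tris/HCl pH8, 100 mM KCl, 0.05% low protease BSA, 2.5% glycerol, 0.01% Tween-20. ClpP 10 microg/mL final; 20 min RT; delta FRET normalized to ADEP and DMSO controls.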
IL1B secr inh: inhibitors of inflammasome signaling (IL-1 beta secretion); 4.7% of 360,000 active; THP-1 LPS/ATP IL-1B secretion, AlphaLISA, 16 h; hits give low values; activity change, % at 57.5 µM; in the data active = activity change below about -50%; inconclusive = mostly about -30% to -49%; also: % is scaled to controls: 0 for no effect and ±100 for the full control effect
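Secreted IL-1B measured by AlphaLISA bead assay after 16 h compound exposure of THP-1 cells; compounds (final up to 57.5 uM) added 1 h before LPS (250 ng/mL) and ATP (1.25 mM) stimulation; lower signal means less secretion.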
DRD3 agonist: D3 dopamine receptor (human) agonism. P35462. D3R DiscoveRx beta-arrestin cells, luminescence, 90 min. max activation, %. 0.58% of 410,000 active. AID 652048; in the data active = max activation above about 30%; also: 0% is about no effect
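Agonist-mode cell screen: cells plated at 1500/well and incubated overnight at 37 °C, then exposed to library compounds for 90 min at 37 °C. Detection reagent was added for 30–60 min at room temperature, and luminescence was read.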
DT40 TDP1 no CPT: qHTS for Inhibitors of human tyrosyl-DNA phosphodiesterase 1 (TDP1): qHTS in cells in absence of CPT; DT40 Tdp1-/- hTDP1 cells, no CPT, ATP luminescence, 48 h; Potency, µM (top dose mostly 46.2 µM), inactives show top-dose activity change, negative = growth inhibition, most hits filed as inhibitors; 15% of 420,000 active; AID 686978, 2013; also: potency is read from the fitted curve at half-maximal effect; % is scaled to controls: 0 for no effect and ±100 for the full control effect; nearly all actives have a fitted effect of over 55% in size
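A cellular qHTS used chicken DT40 cells lacking endogenous Tdp1 but carrying stably transfected human TDP1. Compounds were applied without camptothecin, and cell growth kinetics were judged by ATP-dependent luminescence after ≥48 hr.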
Starred values were filed as active, the others as inactive; u = inconclusive; x = no result shown; [ ] = dose if it differs, or a comment. Unless noted, calls follow the shape of the dose curve; as a rule, active = well fitted inhibition curve with a large enough effect; inconclusive = small, poorly fitted or top-dose-only effect; inactive = flat fitted curve, though single readings scatter.

SMILES	DT40 TDP1 CPT	DRD3 antagonist	ClpP mod	IL1B secr inh	DRD3 agonist	DT40 TDP1 no CPT
CC1=C(C(=O)Nc2ccc(C)cc2C)C(c2ccc(C(=O)O)cc2)n2nc(SCc3ccccc3)nc2N1 (stereo not drawn)	-3.4%	x	-3.3%	x	4.2	-2.9%
CCc1ccc(CNC(=O)C2CCC(=O)N(CCc3ccc(Cl)cc3)C2)nc1 (stereo not drawn)	u	7.2	-2.4%	-4.8	1.9	u
O=C(NCC(=O)N1CCN(Cc2c(F)cccc2Cl)CC1)c1cccs1	-18.1%	0.0	-4.2%	-13.9	-1.2	u
CCOC(=O)[C@]12CCCC=C1N(CCc1ccc(OC)c(OC)c1)C(=O)[C@H](CC(=O)N1CCSCC1)C2	16.4µM*	-22.9	-0.3%	-9.9	-2.0	u
COc1cccc(C2=NOC(C(=O)NCc3cccnc3)C2)c1 (stereo not drawn)	-18.0%	6.7	x	50.8	-6.3	u
Cc1cc(Cl)c(S(=O)(=O)Nc2ccc3c(c2)OCCO3)cc1OCC(=O)NC1CCCCC1	u	-4.8	-2.4%	-52.9*	-5.4	u
O=C1OCC(c2ccc(Cl)s2)=C1c1ccccc1[N+](=O)[O-]	0.1%	u	x	-65.3*	-2.8	u
O=C(O)c1ccc(CN(c2ccccn2)S(=O)(=O)c2ccccc2)cc1	6.6%	-16.3	28.2µM*	16.2	8.3	-2.9%
CCCCNC(=O)C1CC(c2c(Cl)cccc2Cl)=NO1 (stereo not drawn)	9.2µM*	24.0	0.5%	19.6	1.5	9.2µM*
CC(C)Oc1cc(F)ccc1-c1cc(C(=O)NCc2ccccc2)[nH]n1	-1.1%	-17.5	-1.3%	-26.0	-7.9	-31.9%
O=C(Nc1nccs1)c1ccc(S(=O)(=O)N2CCOCC2)cc1	u	12.7	x	0.0	25.8	16.4µM*
CN(C)c1cc2c3ccccc3ccc2c2ccccc12	u	x	4.0%	x	x	15.8µM*
COc1cc(C=C(C(C)=O)C(C)=O)ccc1O	-23.4%	0.0	-0.1%	-66.8*	-1.4	u
COc1ccc(CC(=O)Oc2cc(C)[nH]c(=O)c2[N+](=O)[O-])cc1	-13.2%	4.8	-3.3%	5.8	5.0	7.6%
CC(=C/c1ccc(C(C)C)cc1)/C=N/NC(=O)Cn1nc(C)cc1C	u	13.2	x	-13.6	1.6	29.1µM*
COc1ccc2oc(C(=O)OCC(=O)NC3CCCCC3)c(C)c2c1	-7.5%	-1.1	15.8µM*	-2.8	2.8	-6.1%
CCN(Cc1ccncc1)Cc1ccc2c(c1)CN(C(=O)c1ccc(C#CC(C)(C)O)o1)CCO2	3.9%[9.04 µM]	x	x	x	x	u
CC(C)c1ccc(C2NC(=O)NC3=C2CCc2ccccc23)cc1 (stereo not drawn)	13µM*	12.0	28.2µM*	-5.6	2.3	14.6µM*
Cc1nc(SCC(=O)Nc2ccccc2C)cc(-c2ccccc2)n1	-6.5%	x	-0.4%	x	18.0	-6.9%
Cc1nc(NCc2ccccn2)c2c3c(sc2n1)CCCC3	u	15.0	x	-54.0*	9.6	20.6µM*
COc1ccc(/C=C\C(=O)NC2CC(=O)N(c3ccccc3)C2)cc1OC (stereo not drawn)	-21.6%	x	4.3%	x	-7.5	-22.7%
C=C(C)Cn1c(CCCNC(=O)C(C)(C)C)nc2ccccc21	16.4µM*	0.3	0.4%	25.3	3.4	23.1µM*
Cc1cccc(N2CN=C3SCC(=O)N3C2)c1	-28.6%	0.1	1.3%	-25.4	-1.6	u
